Holding throughout (assay): NCI-60 one-dose screen, 48 h (100 = growth as untreated, 0 = no growth, -100 = all killed)
Settings in all cases: 10 µM

Test [1] relates to NCI-H23 lung.
Test [2] deals with NCI-H226 lung.
Test [3] relates to NCI-H322M lung.
The test system of test [4] is HOP-62 NSCLC.
In test [5] the test system is NCI-H460 lung.
The test system of test [6] is HOP-92 NSCLC.
Test [7] relates to NCI-H522 lung.
For test [8], the system named is A549/ATCC NSCLC.
Test [9] deals with 786-0 renal.
Test [10] has as its system COLO 205 colon.
Test [11] relates to DU-145 prostate.
The test system of test [12] is K-562 leukemia.
Test [13] deals with MALME-3M melanoma.
Test [14] has as its system MDA-MB-231 breast.
Test [15] deals with RXF 393 renal.
In test [16] the test system is SF-268 CNS.
Test [17] deals with SF-295 CNS.
In test [18] the test system is SF-539 CNS.
In test [19] the test system is UACC-257 melanoma.
Test [20] has as its system M14 melanoma.

Compounds without any hit were thinned out: in the full panel of roughly 83,000, 20% have a hit.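 Note: values are percent growth. 100 is the growth of untreated cells, values between 100 and 0 indicate rising inhibition; between -100 and 0 indicates cell death.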 Values without a mark were called inactive. Activity calls are given as the source filed them. The calls were made as follows: active = growth percent below 10; inactive = the rest.

For the molecule `N#CN1CC[C@H](C(=O)Nc2ncc(-c3ccncc3)s2)C1`, the growth was -22% (active) in test [1]; -9.42% (active) in [2]; 11.1% in test [3]; -7.49% (active) in [4]; 3.58% (active) in test [5]; -0.157% (active) in [6]. The growth in test [7] was -37.8% (active); in test [8], -32.4% (active); in test [9], 5.77% (active); in [10] it was -55.4% (active); in [11], 8.45% (active); in [12], 3.89% (active). Besides, the growth is -19.4% (active) in test [13]; 2.16% (active) in [14]; -58.8% (active) in [15]; 5.17% (active) in test [16]; 4.53% (active) in [17]; -20.7% (active) in test [18]. Besides, the growth was -19.4% (active) in [19] and 1.13% (active) in [20].
Regarding `Nc1ccc(Sc2ccc3c4c2cccc4c(=O)n2c4ccccc4nc32)cc1`, the growth in [1] is 37.5%; in test [2], 40.6%; in [3], 61.8%; in [4], 51.2%; in test [5], 9.47% (active); in test [6], 28.7%. Moreover, the growth is 60% in [7]; 20.6% in test [8]; 37.3% in test [9]; 50.8% in test [10]; 39.3% in test [11]; 60.3% in test [12]. In addition, the growth is 34% in [13]; 54.4% in test [14]; 72.6% in test [15]; 59.4% in [16]; 12% in test [17]; 48.5% in test [18]. The figures for the growth in [19] and in test [20] were 71% and 45.4%, respectively.
As for `CCc1nn2c(-c3cc(OC)c(OC)c(OC)c3)c(-c3cc(OC)c(OC)c(OC)c3)nc2s1`, the growth in test [1] is 87.9%; in [2], 92%; in test [3], 81.6%; in [4], 40.8%; in [5] it was 97.1%; in [6], -15.2% (active). The growth in test [7] is 46%; in test [8], 86%; in [9], 58.6%; in test [10], 94.9%; in [11], 88.1%; in test [12], 85.7%. In addition, the growth in test [13] was 47.5%; in [14], 58.9%; in test [15], 38.8%; in [16] it was 45.9%; in test [17], 61.4%; in test [18], 59.6%. Besides, the figures for the growth in [19] and in test [20] were 108% and 89.5%, respectively.
Turning to `Cc1nc(N)sc1Sc1nc2ccc(Cl)cc2c(=O)n1-c1ccc(Oc2ccccc2)cc1`, the growth in test [1] was 74%; in [2], 86.4%; in test [3] it was 111%; in test [4] it was 116%; in test [5] it was 82%; in [6] it was 74.4%. Moreover, the growth in test [7] is 85.3%; in test [8], 70.2%; in test [9] it was 68.5%; in test [10], 102%; in test [11], 92.5%; in test [12], 74.4%. In addition, the growth in [13] is 95.1%; in test [14] it was 89.3%; in test [15] it was 86.4%; in test [16], 107%; in [17], 67.8%; in test [18] it was 93.4%. The growth was 75.7% in [19] and 76.6% in test [20].
Take `Cc1ccccc1C1=N[C@@H](Cc2ccccc2)C(=O)c2c(nc3ccccn23)N1`: the growth in test [1] is 95.3%; in [2], 98.9%; in [3], 106%; in test [4] it was 93.4%; in test [5], 103%; in test [6] it was 90.5%. In addition, the growth in test [7] was 121%; in test [8], 91.7%; in test [9], 101%; in test [10], 107%; in [11] it was 113%; in test [12], 113%. Further, the growth in [13] was 109%; in [14], 104%; in [15], 105%; in [16], 104%; in test [17] it was 96.5%; in [18], 99.4%. Moreover, the growth in test [19] is 87.3%; in [20] it was 102%.
Turning to `O=C1/C(=C/c2ccc(O)cc2O)N=C2SCCCN12`, the growth in test [1] is 95.2%; in test [2], 106%; in test [3] it was 97.8%; in [4] it was 85.4%; in test [5] it was 110%; in test [6], 108%. For the same molecule, the growth was 92.3% in test [7]; 92.1% in test [8]; 81.9% in test [9]; 106% in test [10]; 104% in test [11]; 92.5% in [12]. Besides, the growth in [13] is 101%; in test [14], 104%; in test [15] it was 102%; in test [16], 96.9%; in [17] it was 96.3%; in test [18], 93.7%. Further, the growth was 102% in test [19] and 100% in [20].
Turning to `CC(=O)/C(=C\c1ccc(Cl)cc1)c1ccccc1`, the growth is 20.1% in test [1]; 8.66% (active) in test [2]; 49.1% in [3]; 32% in test [4]; 6.31% (active) in [5]; -0.736% (active) in test [6]. Moreover, the growth in [7] was -1.57% (active); in [8], 17.1%; in test [9] it was 22.9%; in test [10] it was -40.5% (active); in test [11] it was 0.722% (active); in [12], 8.97% (active). The growth in [13] is 73.1%; in test [14], 19.4%; in [15], 25.7%; in test [16], 23.9%; in test [17], -6.11% (active); in test [18], -1.66% (active). Further, the results for the growth in test [19] and in [20] were 72.2% and 1.53% (active), respectively.
For `Clc1ccc(-c2nc(-c3cccs3)cn3ccnc23)cc1`, the growth in [1] was 71.1%; in [2], 72%; in [3] it was 97.4%; in test [4], 57.7%; in [5], 81.3%; in test [6] it was 81.5%. The growth is 28% in test [7]; 57.4% in test [8]; 99.8% in [9]; 71.1% in test [10]; 94.7% in test [11]; 26.1% in test [12]. Also, the growth in test [13] is 86%; in test [14], 66.5%; in test [15], 86.7%; in test [16] it was 82.8%; in test [17], 81.9%; in test [18] it was 76.7%. In addition, the growth was 70.2% in [19] and 61.5% in test [20].
